These results are taken from PubChem BioAssay (NCATS).

Inconclusive results are not listed. The source made the active and inactive calls. The call rests on the fitted dose curve; in most records, active means well fitted curve in either direction with a large enough effect (not every such curve was filed as active); inconclusive means small, poorly fitted or top-dose-only effect, or another doubt; inactive means flat fitted curve, though single readings scatter.

The target in this test is Mitogen-activated protein kinase 10 (Mus musculus) (UniProt Q61831). The test is described as follows: JNK3 AlphaScreen Assay (AID 530).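 Further: kinase came from lysate of stimulated human HepG2 cells.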 As to conditions: JNK3 lysate, c-Jun phosphorylation; series mostly up to 57.1 µM. The text has this:
NIH Chemical Genomics Center [NCGC]
NIH Molecular Libraries Screening Centers Network [MLSCN]
The c-jun N-terminal kinase (JNK) family are serine/threonine protein kinases that phosphorylate c-jun, a component of the transcription factor […] (AP-1). JNK kinases are members of the mitogen-activated protein kinase family including the extracellular regulated kinases and p38 kinases. Three JNK genes (JNK 1, 2, and 3) have been identified in humans so far. JNK1 and JNK2 have a broad distribution and JNK3 is primarily found in neuronal tissues and cardiac myocytes.
JNK3 has been under consideration as a target for the treatment of neurodegenerative disorders. […] JNK pathway is also involved in pathological process in a mouse model of Parkinson's disease (Xia et al., 2001).
Given these potential tissue distributions and links to neuroprotection, JNK3 inhibitors should provide useful investigational tools to study the role of this kinase in several diseases including, arthritis, stroke, myocardial infarction, ischemic injury and Parkinson's disease.
A homogeneous AlphaScreen is developed to measure the activity of JNK3. AlphaScreen is a two bead-based proximity-dependent chemical energy transfer luminescent assay platform. The phosphorylation of a biotinylated c-jun substrate by JNK3 can be detected with an antibody raised against phosphorylated c-jun. This process brings streptavidin donor beads and Protein-A acceptor beads to within a proximity range of <200 nm, and subsequently lead a chemical luminescent reaction upon exciting donor beads with 680 nm laser excitation light. Inhibition of JNK3 activity by small molecules and subsequent decrease in the antibody binding to biotinylated c-jun could attenuate or abolish this chemical luminescent reaction.
Yang DD, Kuan CY, Whitmarsh AJ, Rincon M, Zheng TS, Davis RJ, Rakic P and Flavell RA (1997) Absence of excitotoxicity-induced apoptosis in the hippocampus of mice lacking the Jnk3 gene. Nature 389:865-870. [PMID: 9349820]
Herdegen T, Claret FX, Kallunki T, Martin-Villalba A, Winter C, Hunter T, and Karin M (1998) Lasting N-terminal phosphorylation of c-Jun and activation of c-Jun N-terminal kinases after neuronal injury. J.Neurosci. 18:5124-5135. [PMID: 9651196]
Xia XG, Harding T, Weller M, Bieneman A, Uney JB and Schulz JB (2001) Gene transfer of the JNK interacting protein-1 protects dopaminergic neurons in the MPTP model of Parkinson's disease. Proc.Natl.Acad.Sci.U.S.A. 98:10433-10438.
NCGC Assay Protocol Summary:
GST-cJun (1-79) (Stratagene, La Jolla CA, #205145) was biotnylated by PerkinElmer (PerkinElmer-BioSignalInc. Montreal, Canada) and was detectable by the streptavidin Donor beads. Anti-(phospho)cJun (Ser73) antibody was from UpState (Charlottesvilles, VA, #06-659). JNK3-containing lysates were generated from HepG2 cells and pre-activated by interleukin1-beta and tumor necrosis factor alpha. All reagents were stored at -20 C before using. Phosphorylated biotinylated-GST-cJun was recognized by Anti-(phospho)cJun (Ser73) antibody and this process brings acceptor and donor beads together. Therefore JNK3 phosphorylation of cJun can be measured by Alpha reading by EnVision (PerkinElmer, Boston, MA).
The composition of kinase buffer was (in mM) 20 tris- HCl (pH 7.6) 10 MgCl2, 1 DTT, and 0.1 Na3VO4 and 0.01% Tween-20. Beads were diluted in detection buffer containing (in mM) 20 tris-HCl (pH 7.7), 20 NaCl and 80 EDTA and 0.3% BSA. The assay was performed at room temperature. All compounds were screened as titrations from 0.6 nM to 46 uM final concentration. The assay was performed in 1536-well format (white solid bottom and untreated) as follows:
Sequence,Parameter,Value,Description
1,Reagent,3 uL,Biotin-GST-cJun, Anti-(phospho)cJun and pre-activated JNK3-containing lysates
2,Compound,23 nL,Final concentration was 0.6nM to 46uM
3,Time,15 minutes,Room Temperature
4,Reagent,1 uL,ATP final concentration 10uM
6,Reagent,0.5 uL,2ng/well bead mixture
[…]
Turning to `CC(C)(O)C(=O)Nc1ccc([N+](=O)[O-])c(C(F)(F)F)c1`, the compound was called inactive.
In the case of `CCOC(=O)c1cncn1[C@H](C)c1ccccc1` it was “inactive”; in that of `Nc1ccc(Cl)cc1N`, “inactive”.
In the case of `C[C@]12N[C@H](Cc3ccccc31)c1ccccc12` it was “inactive”.
Next, `CCOCCOC(C)=O`: “inactive”; `O=c1cccc2n1CC1CNC[C@H]2C1`: “inactive”.
With `CN(C)[C@@H]1C(=O)C(C(N)=O)=C(O)[C@@]2(O)C(=O)C3=C(O)c4c(O)cccc4[C@@](C)(O)[C@H]3[C@H](O)[C@@H]12`, the result was inactive.
In the case of `c1ccc2sc(C3(N4CCCCC4)CCCCC3)cc2c1` it was “inactive”.
In the case of `Cc1cc(O)ccc1Cl` it was “inactive”; in that of `NCc1cc(=O)[nH]o1`, “inactive”.
Next, `O=C(O)COc1ccccc1`: “inactive”.
Consider `CCOP(=O)(NC(C)C)Oc1ccc(SC)c(C)c1` (stereo not given), for which the outcome was inactive.
Consider `S=C(NC1CCCCC1)N1CCC(c2cnc[nH]2)CC1`, for which the outcome was inactive.
Next, `Clc1cnc(Oc2ccc(Oc3ncc(Cl)cc3Cl)cc2)c(Cl)c1`: “inactive”.
Next, `C#CCOC(=O)C1=CCCN(C)C1`: “inactive”.
In the case of `COC(C)(C)CCCC(C)C/C=C/C(C)=C/C(=O)OC(C)C` (stereo not given) it was “inactive”; in that of `O=C(O)Cc1cnc[nH]1`, “inactive”.
Regarding `CC(=O)[O][Hg][c]1ccccc1`, the compound was classed as inactive.
Regarding `O=C1CCCN1CC#CCN1CCCC1`, the compound was called inactive.
Next, `C1CCC(NC2CCCCC2)CC1`: “inactive”; `O=[N+]([O-])c1c2ccccc2cc2ccccc12`: “inactive”.
Regarding `CC(=O)OCC1=C(C(=O)O)N2C(=O)[C@@H](N)[C@@H]2SC1`, the compound was classed as inactive.
Regarding `Nc1ccc(Sc2ccc(N)cc2)cc1`, the call was inactive.
As for `C=CC(=O)NCNC(=O)C=C`, the outcome was inactive.
In the case of `O=C(O)CC[N+](=O)[O-]` it was “inactive”.
Next, `CCCN1CCO[C@@H]2c3cc(O)ccc3OC[C@H]21`: “inactive”; `Cc1nc(-c2ccc(-c3ccc(C(=O)N4CCc5cc6c(cc54)C4(CCN(C)CC4)CO6)cc3)c(C)c2)no1`: “inactive”; `O=C(O)C(Cl)Cl`: “inactive”.
Next, `CC[C@@]1(O)C(=O)OCc2c1cc1n(c2=O)Cc2cc3ccccc3nc2-1`: “inactive”; `c1ccc(CCCN2CCN(CCOC(c3ccccc3)c3ccccc3)CC2)cc1`: “inactive”.
With `CN(C)NC(=O)CCC(=O)O`, the compound was called inactive.
In the case of `C[C@@H](N)Cc1cnc[nH]1` it was “inactive”; in that of `CN[C@@H]1C[C@@H](c2ccc(Cl)c(Cl)c2)c2ccccc21`, “inactive”; in that of `C[C@@H]1O[C@H](C[N+](C)(C)C)C[C@H]1O`, “inactive”.
In the case of `Nc1ccc(Cl)cc1` it was “inactive”; in that of `NCCc1c[nH]c2ccc(O)cc12`, “inactive”.
For the compound `CCCCCCCCc1ccc(O)cc1`, the compound was classed as inactive.
In the case of `CNCCc1c[nH]c2ccc(O)cc12` it was “inactive”; in that of `Cn1cnc(CCN)c1`, “inactive”.
In the case of `Cc1nccc2c1[nH]c1ccccc12` it was “inactive”.
